Rows were chosen to be rich in hits. Some 1.1% of all compounds tested hit in one or more screens of this group.
uPA surface inh = blocks generation of uPA at the cell surface; Potency, µM (series often up to 38.3 µM), without a hit: at the highest dose activity change, negative = inhibition, hits mostly inhibitors; cell surface uPA generation assay, qHTS; 330,000 compounds, 0.31% hits; active = well fitted inhibition curve with a large enough effect; inconclusive = small, poorly fitted or top-dose-only effect; inactive = no such curve, though single readings can be large or run the other way; tested in mouse RAW 264.7 cells; also: potency is read from the fitted curve at half-maximal effect; % is scaled to controls: 0 for no effect and ±100 for the full control effect; nearly all actives have a fitted effect of over 55% in size
Six1-Eya2 blk = blocks human Six1 binding to Eya2. Q15475+O00167. AlphaScreen GST-Six1/His-Eya2 binding, biochemical; hits give low values. activity change, % (test concentration not listed). 360,000 compounds, 0.56% hits. AID 651725; also: % is scaled to controls: 0 for no effect and ±100 for the full control effect
Target sequence (O00167 whole entry, looked up): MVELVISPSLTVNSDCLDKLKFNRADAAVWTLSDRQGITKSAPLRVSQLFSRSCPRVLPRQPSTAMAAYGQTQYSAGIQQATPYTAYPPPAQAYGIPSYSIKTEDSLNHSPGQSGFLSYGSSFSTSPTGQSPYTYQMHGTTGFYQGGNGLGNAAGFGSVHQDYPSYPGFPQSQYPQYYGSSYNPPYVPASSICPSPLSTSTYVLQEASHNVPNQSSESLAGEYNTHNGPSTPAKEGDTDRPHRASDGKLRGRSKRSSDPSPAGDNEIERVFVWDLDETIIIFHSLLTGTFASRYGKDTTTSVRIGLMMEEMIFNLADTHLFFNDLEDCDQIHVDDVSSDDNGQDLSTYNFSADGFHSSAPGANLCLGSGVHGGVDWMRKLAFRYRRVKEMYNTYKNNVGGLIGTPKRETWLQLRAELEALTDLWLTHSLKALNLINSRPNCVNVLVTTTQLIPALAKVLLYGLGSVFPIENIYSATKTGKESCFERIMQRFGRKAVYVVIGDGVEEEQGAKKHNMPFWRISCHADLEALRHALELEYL
Target sequence (Q15475 whole entry, looked up): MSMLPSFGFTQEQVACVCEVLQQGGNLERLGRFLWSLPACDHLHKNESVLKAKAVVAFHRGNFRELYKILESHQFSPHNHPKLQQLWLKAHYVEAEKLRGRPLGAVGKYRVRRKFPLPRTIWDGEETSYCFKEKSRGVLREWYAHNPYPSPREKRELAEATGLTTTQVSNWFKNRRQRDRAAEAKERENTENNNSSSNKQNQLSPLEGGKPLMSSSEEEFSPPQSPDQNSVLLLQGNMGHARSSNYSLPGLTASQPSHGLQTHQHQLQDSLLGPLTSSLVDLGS
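GST-Six1 + His-Eya2 (5X stock: 250/500 nM); Tris pH 8.0, 300 mM NaCl, 0.05% BSA, 0.02% Tween 20; GSH donor/Ni acceptor beads; 1 h 37 °C dark; AlphaScreen readout.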
CtBP-E1A inh = CtBP/E1A binding inhibition. 340,000 compounds, 0.49% hits. AlphaScreen GST-E1A/His-CtBP binding, 1536-well; hits give low values. AID 651724. activity change, % (concentration not given with the values); also: % is scaled to controls: 0 for no effect and ±100 for the full control effect
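In 5 uL wells, 23 nL compound meets equimolar GST-E1A and His-CtBP (5X stock 125 nM each) for 2 h, 37 °C. Beads (5X, 50 ug/mL) then 1 h, 37 °C, dark.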
Mito fusion act = blocks mitochondrial division or promotes mitochondrial fusion | 320,000 compounds, 0.23% hits | S. cerevisiae fusion-defective mutant growth rescue, CellTiterGlo 48 h | Potency, µM (series often up to 46.1 µM), without a hit: at the top dose growth rescue (activation), most hits filed as activators; active = well fitted activation curve with a large enough effect; inconclusive = small, poorly fitted or top-dose-only effect; inactive = no such curve, though single readings can be large or run the other way; also: potency is read from the fitted curve at half-maximal effect; % of control where 0% means no effect; nearly all actives have a fitted effect of over 45% in size
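S. cerevisiae fusion-defective temperature-sensitive mutants (e.g. fzo1-1, mgm1-5) grown 48 h at 37C in YPEG (ethanol/glycerol non-fermentable) medium with 23 nl compound per well; growth rescue read as CellTiterGlo luminescence.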
MBNL1 CUG block = blocks human MBNL1 binding to CUG repeat RNA; Q9NR56; TR-FRET MBNL1-His/biotin-(CUG)12 binding, 665/545 ratio; Potency, µM (highest dose often 57.5 µM), inactives show at the highest dose activity change, negative = inhibition, most hits filed as inhibitors; 280,000 compounds, 0.036% hits; AID 2675; active = well fitted inhibition curve with a large enough effect in the signal ratio, with a control signal flat, not every such curve was filed as active; inconclusive = small, poorly fitted or top-dose-only effect, or effect the other way, or a change in a side signal; inactive = no such curve, though single readings can be large or run the other way; the % refers to the signal ratio; also: potency is read from the fitted curve at half-maximal effect; % is scaled to controls: 0 for no effect and ±100 for the full control effect
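Ratiometric TR-FRET (665 over 545 nm, excitation 340 nm) tracks disruption of MBNL1-His/biotin-(CUG)12 complex after 60 min at room temperature, with compounds at 92 nM to 58 uM final.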
Numbers without * were called inactive; ? = inconclusive; nt = no result given; [ ] = dose if it differs, or a comment. Rule as the data show it, unless noted: active = activity change below about -65%; inconclusive = mostly about -30% to -63%; inactive = weaker than that.

SMILES	uPA surface inh	Six1-Eya2 blk	CtBP-E1A inh	Mito fusion act	MBNL1 CUG block
CCCC(=O)NC(c1cccs1)c1cc([N+](=O)[O-])c2cccnc2c1O (stereo not given)	-1%	-90*	-85*	1%	2%
Cn1cc(/C=C2\SC(=S)N(NC(=O)c3ccccc3Cl)C2=O)c2ccccc21	7%	-13	-6	2%	?
CC(=O)NC(c1cc(Cl)c2cccnc2c1O)C1CC1 (stereo not given)	4µM*	nt	nt	?	nt
COc1ccc(C(CCN2CCCC2)c2c(OC)cc(OC)c3c(-c4ccccc4)cc(=O)oc23)cc1 (stereo not given)	-11%	-4	-6	0%	0%
O=C(CNCc1ccccn1)Nc1ccc([N+](=O)[O-])cc1C(=O)Nc1ccccc1F	-9%	-93*	-89*	7%	?
O=C(CSc1n[nH]c(-c2ccccc2)n1)Nc1ncccn1	0%	-7	2	-3%	8%
CC(C)C(N)c1csc(Nc2ccccn2)n1 (stereo not given)	nt	-83*	-91*	nt	nt
CNC(=O)C1CC(=O)N(CCc2ccc(OC)c(OC)c2)C(=Nc2ccc(F)cc2)S1 (stereo not given)	-4%	0	1	1%	0%
COc1ccc(/C=C\C(=O)NCC(=O)N/N=C/c2ccc(O)cc2O)cc1	-11%	-88*	-17	2%	?
Cc1ncc(CO)c(/C=N/NC(=O)c2cc(Br)ccc2O)c1O	-7%	?	nt	-8%	-4%
CCCCCCCNC1=CC(=O)CC(c2ccccc2)C1 (stereo not given)	8.9µM*	-2	4	8%	-16%
C[C@@H]1C=CC(=O)O[C@@H]1c1ccc(C(F)(F)F)cc1	nt	nt	nt	4%	-8%
COc1ccc(O)c(/C=N/NC(=O)c2cc(=O)[nH]c3ccccc23)c1	?	-92*	?	1%	19%
N#Cc1ccc2c(c1)C[C@]1(CCCCN3C(=O)c4ccccc4C3=O)Oc3c(c(=O)oc4ccccc34)C2O1	nt	nt	nt	1%[9.22 µM]	-9%[11.5 µM]
CC(C)(C)C(O)C(Cc1ccccc1Cl)n1cncn1 (stereo not given)	-5%	-3	0	10µM*	-5%
CC(C)[C@@H]1CC[C@@H](C)C[C@H]1OC(=O)C[n+]1cc(-c2ccc(Cl)cc2)n2c1CCCCC2	-19%	-1	-7	2%	-7%
O=C(NCC1CCCO1)C(c1ccc(F)cc1)N(CC1CCCO1)C(=O)c1ccc(-c2ccccc2)[nH]1 (stereo not given)	-34%	-1	-13	0%	3%
O=C(N/N=C/c1cc(Br)c(O)c(Br)c1O)c1ccc2c(c1)OCCO2	-1%	-85*	-97*	0%	20%
O=C(N/N=C/c1ccccc1Br)c1cccc(S(=O)(=O)N2CCOCC2)c1	11%	-11	-10	2%	nt
COc1ccc(C)cc1NC(=O)CN1CCCN(S(=O)(=O)c2ccc(Br)cc2)CC1	-3%	-6	-11	14µM*	-5%
Cc1ccc(NC(=S)NNC(=O)c2nnn(-c3ccccc3)c2C)cc1	-4%	-75*	-1	0%	-9%
COC(=O)c1ccc(CNc2ccc(C(C)=O)cc2)cc1	nt	-1	1	nt	nt
COCC(=O)N[C@H]1C=C[C@@H](CC(=O)OC)O[C@@H]1CO	nt	-6	7	nt	nt
CCCCN(C(=O)COC(=O)c1sccc1C)c1c(N)n(CCC)c(=O)[nH]c1=O	nt	-5	4	nt	nt
O=C(CCC(=O)N1CCN(c2ccc(O)cc2)CC1)c1cccs1	4µM*	-1	nt	-5%	7%
Cc1ccc(/C=N/NC(=O)C2CC(=O)N(c3ccccc3)C2)s1 (stereo not given)	-7%	16	0	-2%	?
CCN1C(=O)[C@H]2[C@@H](c3ccc(-c4cccc(Cl)c4)cc3)N[C@@](C)(C(=O)OC)[C@H]2C1=O	10%	-2	-2	22µM*	nt
COc1ccccc1NC(=O)CCC(=O)Nc1cc(OC)c(NC(=O)c2cccs2)cc1OC	nt	-95*	-93*	4%	4%
CC(=O)N1CCOc2cc(S(=O)(=O)Nc3cccc(C(F)(F)F)c3)c(Cl)cc21	nt	nt	nt	-3%	nt
